From PubChem
IL-1B inflam inh – inflammasome signaling inhibition, IL-1 beta readout. 360,000 compounds, 4.7% hits. activity change, % at 57.5 µM. THP-1 LPS/ATP IL-1B secretion, AlphaLISA, 16 h; hits give low values; in the data active means activity change below about -50%; inconclusive means mostly about -30% to -49%
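Secreted IL-1B measured by AlphaLISA bead assay after 16 h compound exposure of THP-1 cells; compounds (final up to 57.5 uM) added 1 h before LPS (250 ng/mL) and ATP (1.25 mM) stimulation; lower signal means less secretion.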
uPA surface inh – cell surface uPA generation inhibition; cell surface uPA generation assay, qHTS; Potency, µM (top dose mostly 38.3 µM), for the others: top-dose activity change, negative = inhibition, actives largely listed as inhibitors; 330,000 compounds, 0.31% hits; AID 540303; active means well fitted inhibition curve with a large enough effect; inconclusive means small, poorly fitted or top-dose-only effect; inactive means no such curve, though single readings can be large or run the other way; tested in mouse RAW 264.7 cells; further: potency means the concentration at half of the fitted maximal effect; nearly all actives have a fitted effect of over 55% in size
HT1080NT lethal – kills 2HG-producing HT-1080-NT fibrosarcoma cells; 360,000 compounds, 1.6% hits; HT-1080-NT fibrosarcoma viability, CellTiter-Glo ATP luminescence, 48 h; Potency, µM (titrated, usually from 46.1 µM), for the others: at the highest dose activity, negative = less viability, actives largely listed as cytotoxic; AID 686970;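 further: NT is the 2HG producing partner of a matched IDH1 knockdown line; potency means the concentration at half of the fitted maximal effect; 0% = DMSO-treated cells and -100% = media-only wells without cells; nearly all actives have a fitted effect of over 55% in size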
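HT-1080-NT; 750 cells/well; 5% FBS RPMI; 48 h compound, 37 degrees C; CellTiter-Glo luminescence; curve fitting and curve-class assignment.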
TDP1 cell noCPT – qHTS for Inhibitors of human tyrosyl-DNA phosphodiesterase 1 (TDP1): qHTS in cells in absence of CPT. DT40 Tdp1-/- hTDP1 cells, no CPT, ATP luminescence, 48 h. AID 686978, 2013. 420,000 compounds, 15% hits. Potency, µM (series often up to 46.2 µM), for the others: top-dose activity change, negative = growth inhibition, hits mostly inhibitors; further: potency means the concentration at half of the fitted maximal effect; nearly all actives have a fitted effect of over 55% in size
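Compound effects on proliferation are scored in DT40 Tdp1-/-;hTDP1 cells in the absence of CPT. ATP levels (CellTiter-Glo luminescence) are recorded after a ≥48 hr, 37 °C incubation.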
TDP1 cell CPT – DT40-hTDP1 cell growth loss with CPT. chicken DT40 Tdp1-/-;hTDP1 cells + 20 nM CPT, ATP luminescence, 48 h. Potency, µM (series often up to 46.2 µM), without a hit: at the top dose activity change, negative = growth inhibition, most hits filed as inhibitors. AID 686979. 420,000 compounds, 12% hits; further: potency means the concentration at half of the fitted maximal effect; nearly all actives have a fitted effect of over 55% in size
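Chicken DT40 Tdp1-/- cells stably complemented with human TDP1 were seeded at 400 cells/well in medium containing 20 nM camptothecin, exposed to pin-transferred compounds, and grown at 37 °C for at least 48 hr. Viability was read as ATP luminescence.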
HT1080 IDH1KD tx – kills HT-1080 cells with IDH1 knockdown; 360,000 compounds, 2% hits; Potency, µM (top dose mostly 46.1 µM), without a hit: at the top dose activity, negative = toxicity, hits mostly cytotoxic; HT-1080 IDH1 knockdown viability, ATP luminescence, 48 h;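 further: potency means the concentration at half of the fitted maximal effect; 0% = DMSO wells and -100% = cell-free medium wells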
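Knockdown cells (IDH1KD HT-1080) received compounds 2 h after plating at 750 cells/well and were kept 48 h at 37 °C in 5% FBS RPMI. A CellTiter-Glo luminescence read gave % activity for curve fitting.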
* = called active by the depositor; ? = inconclusive; / = no result shown; [ ] = remark or other dose. Sampled rows, rich in hits. Any-hit rate of the full collection: about 19%. Unless noted, the call rests on the fitted dose curve; in most records, active means well fitted curve in the direction sought with a large enough effect; inconclusive means small, poorly fitted or top-dose-only effect, or another doubt; inactive means no such curve, though single readings can be large; an effect the other way counts as inactive or inconclusive. Unless noted, on the % scale 0 is the no-effect control and ±100 the full control effect.

SMILES | IL-1B inflam inh | uPA surface inh | HT1080NT lethal | TDP1 cell noCPT | TDP1 cell CPT | HT1080 IDH1KD tx
CN(C)c1ccc(N=Nc2ccc3ncccc3c2)cc1 | -12.0 | 1.8% | 10.7% | -27.0% | -13.8% | 18.9%
CCOc1ccc(N2C(=O)C3C(C2=O)C3(c2ccccc2)c2ccccc2)cc1 (configuration not stated) | -21.6 | -4.8% | -1.2% | ? | 18.4µM* | -6.4%
CC(=O)N1CCCc2cc(S(=O)(=O)N3CCC(C(=O)N(C)C4CCCCC4)CC3)ccc21 | / | / | / | 23.1µM* | ? | /
COc1cccc(C(=O)NC(C)c2ccc(-c3ccccc3)cc2)c1OC (configuration not stated) | -64.3* | 2.2% | -9.9% | ? | ? | -28.8%
COCCN1C(=O)C(CC(=O)Nc2ccccc2)SC1=Nc1ccc(OC)cc1 (configuration not stated) | 8.1 | -7.0% | -13.1% | -13.0% | -5.7% | -12.5%
COc1cccc(-n2c(=O)c3sc4ccccc4c3n(CC(=O)Nc3ccccc3OC)c2=O)c1 | / | / | / | 14.6µM* | 9.2µM* | /
Cc1cc(=O)oc2cc(Oc3ccc([N+](=O)[O-])cc3[N+](=O)[O-])ccc12 | -104.0* | -9.6% | -2.0% | 4.61µM* | 5.17µM* | ?
COc1ccc(CCNC(=O)CSC2=Nc3ccccc3C3=NC(CCC(=O)NCc4ccccc4)C(=O)N23)cc1OC (configuration not stated) | / | / | / | 2.0% | -22.5% | /
COc1ccccc1CC(=O)N1CCN(c2ccccc2F)CC1 | -8.9 | 11.0% | 7.3% | ? | -0.7% | 10.0%
O=C(O)COc1ccccc1/C=N/NC(=O)CSc1nc2ccccc2n1Cc1ccc(Cl)cc1 | 22.6 | -7.6% | 0.0% | -2.9% | 2.8% | -0.8%
Cc1c(Cl)cccc1NC(=O)CC(c1cccs1)N1Cc2ccccc2C1=O (configuration not stated) | / | / | / | ? | 16.4µM* | /
Cc1ccc2nc(-c3ccccc3C)c(CN(CC3CCCO3)C(=O)c3cccs3)cc2c1 (configuration not stated) | / | / | / | -9.0% | -5.6% | /
Cc1ccc(CN(C)C(=O)C2CCN(C(=O)Nc3ccccc3)CC2)o1 | 10.4 | -1.9% | 1.7% | -18.9% | 3.8% | 6.4%
COc1cc(O)c(C(CC(=O)N2CCCC(C)C2)c2ccc3c(c2)OCO3)c(OC)c1 (configuration not stated) | -17.9 | -1.2% | -5.0% | ? | ? | -2.0%
Cc1ccc(NC(=S)C2=C(O)c3ccccc3N(C)S2(=O)=O)cc1 | 44.2 | -3.0% | 0.6% | 20.6µM* | ? | 1.6%
COc1cc(Cn2nnc3ccccc32)cc(Br)c1O | 34.3 | -24.3% | -3.9% | -15.8% | 6.4% | -16.1%
Cc1[nH]n(-c2ccccc2)c(=O)c1/C=N/N1CCOCC1 | 13.4 | -5.5% | -7.2% | -0.5% | -14.1% | -16.7%
CCCCOCCCNC(=O)C[C@@H]1C[C@@]2(C(=O)OC)CC(C)(C)CC=C2N(Cc2ccc3c(c2)OCO3)C1=O | -10.9 | / | ? | 20.6µM* | ? | ?
COc1ccc2[nH]c3c(NCCC4=CCCCC4)ncnc3c2c1 | -105.1* | -19.0% | 29.1µM* | 2.91µM* | 2.59µM* | 16.4µM*
CCOc1ccc(N(CC(=O)N2CCOCC2)S(=O)(=O)c2ccc(F)cc2)cc1 | -8.9 | -0.4% | 7.4% | -19.1% | -4.1% | 12.2%
O=[N+]([O-])c1cc([N+](=O)[O-])c(Oc2cccc(Cl)c2Cl)cc1NN1CCCCC1 | 19.0 | -7.0% | 8.8% | ? | 23.1µM* | 11.4%
CC(C)Cn1c(=O)c(C(=O)Nc2cnccn2)c(O)c2ccccc21 | 30.9 | 1.4% | 0.7% | 25.9µM* | ? | 5.4%
COCC(=O)N1CCN(c2cccc(C(F)(F)F)c2)CC1 | 0.0 | -1.3% | 13.9% | -23.0% | ? | 3.4%
COc1ccc(N(CC(=O)Nc2ccc(C)c(C)c2)S(=O)(=O)c2c(C)n[nH]c2C)cc1 | -124.1* | -4.3% | -6.7% | ? | ? | -11.2%
COc1ccccc1N1CCN(CC(=O)Nc2c(C)n(C)n(-c3ccccc3)c2=O)CC1 | 24.2 | 1.6% | 7.8% | -15.4% | -8.9% | 13.5%
SMILES | IL-1B inflam inh | uPA surface inh | HT1080NT lethal | TDP1 cell noCPT | TDP1 cell CPT | HT1080 IDH1KD tx
Cc1cc(C(=O)COC(=O)c2ccc(O)cc2O)c(C)n1-c1ccccc1 | -80.9* | -6.5% | -10.7% | 20.6µM* | 20.6µM* | -5.7%
Nc1nc(-c2ccc3ccccc3c2)c(C2(O)C(=O)Nc3c(Br)cc(F)cc32)s1 (configuration not stated) | 1.3 | / | -4.7%[9.24 µM] | -0.7% | -0.3% | -4.6%
N/C(CSc1ccc(Cl)cc1)=N\NC(=O)c1ccncc1 | 47.7 | 0.6% | 0.2% | ? | -2.6% | 5.1%
N#Cc1c(-c2ccncc2)c2c([nH]c1=S)CCCC2 | -12.8 | -0.2% | 4.2% | -5.5% | 2.4% | 16.6%
CCCCN1C(=N)N([C@@H](C)CN2CCC[C@H]2CN2C(N)=NC[C@@H]2Cc2ccccc2)C[C@H]1Cc1ccccc1 | ? | -5.8% | 10.7% | ? | ? | 3.2%
COc1ccc(C(=O)N2CCC3(CC2)CN(c2ccncc2)C3)cc1 | / | / | / | ? | -16.7% | /
CCOc1ccc(Nc2nc(Nc3ccc(OCC)cc3)nc(N3CCOCC3)n2)cc1 | / | / | / | -7.5% | -15.4% | /
O=C1CC(c2cc([N+](=O)[O-])ccc2Cl)c2c(ccc3ccccc23)N1 (configuration not stated) | 18.4 | -20.6% | ? | 14.6µM* | 16.4µM* | ?
C[C@@H]1COC(=O)[C@@H](CC(=O)OC(C)(C)C)C/C=C\C[C@@H](CC(=O)N[C@@H](CO)Cc2ccccc2)C(=O)N1 | -2.2 | 9.0% | 0.0% | ? | ? | 7.7%
O=C(NCCc1csc2nc(-c3ccccc3F)nn12)C(=O)Nc1cc(F)ccc1F | / | / | / | -6.0% | 3.2% | /
Cc1ccc(Cn2nnnc2CN2CCC(c3nc4ccc(Cl)cc4[nH]3)CC2)cc1 | -81.4* | -10.7% | -11.1% | 2.31µM* | 2.59µM* | ?
CCN(CC)C(=O)CSc1nc2cc3c(cc2c(=O)n1Cc1ccc(C(=O)NCCc2ccc(OC)c(OC)c2)cc1)OCO3 | / | / | / | 20.6µM* | 13µM* | /
Cc1ccc(NC(=O)CSc2nnc(NC3CC3)s2)cc1S(=O)(=O)N1CCOCC1 | 30.6 | / | -1.7% | -25.6% | -4.1% | 1.2%
CCOc1ccc(-c2nnc(-c3ccccc3)n2-c2ccccc2)cc1 | 0.4 | 4.0% | 2.1% | 10.3µM* | ? | 11.0%
CCOC(=O)Cc1c(C)nc2c(-c3ccccc3)c[nH]n2c1=O | -15.9 | -3.8% | -14.4% | 2.31µM* | 18.4µM* | -0.8%
CCN(CC(=O)Nc1ccc(NC(C)=O)cc1)C(=O)CCCN1C(=O)c2ccccc2C1=O | 13.3 | 5.5% | 3.3% | -6.5% | -19.5% | 6.0%
COc1ccc(N=Nc2cc(OC)c(N)cc2OC)cc1 | -24.6 | 3.7% | -1.0% | ? | -0.8% | -8.4%
Cc1ccccc1C(=O)NNC(=O)C1CC(=O)N(c2ccc3c(c2)OCCO3)C1 (configuration not stated) | 14.0 | 0.4% | 0.2% | -8.5% | -29.0% | 14.5%
